High-throughput results (PubChem)
CHO-K1 Ca PAM: M1 PAM counterscreen hit in parental CHO-K1 cells | ATP EC20, Fluo-8 calcium fluorescence; 0% at ATP EC20, 100% at ATP max | hit rate 0.02% among 360,000 | activation, % at 3 µM | AID 602247;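 active = activation above the run cutoff, the mean activation of all test compounds plus 3 SD, cut at about 40% in these data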;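 also: peak over basal fluorescence ratio in a 140 s read after ATP addition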
CHO-K1 Ca ag: counter-screen for M1 agonists: effect in parental CHO-K1 cells. AID 602248. hit rate 0.48% among 360,000. Fluo-8 calcium fluorescence; scaled to maximal ATP response, vehicle zero. activation, % at 3 µM; in the data active = activation above about 15%;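 also: untransfected CHO-K1 host cells lacking M1 receptor as counterscreen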
M1 PAM: potentiates human M1 receptor response to acetylcholine; P11229; CHO-K1 hM1, Fluo-8 calcium fluorescence, ACh EC20; 0% = ACh EC20, 100% = maximal ACh; activation, % at 3 µM; hit rate 0.088% among 360,000; in the data active = activation above about 19%, passing the limit was not always enough
Target sequence (P11229 whole entry, looked up): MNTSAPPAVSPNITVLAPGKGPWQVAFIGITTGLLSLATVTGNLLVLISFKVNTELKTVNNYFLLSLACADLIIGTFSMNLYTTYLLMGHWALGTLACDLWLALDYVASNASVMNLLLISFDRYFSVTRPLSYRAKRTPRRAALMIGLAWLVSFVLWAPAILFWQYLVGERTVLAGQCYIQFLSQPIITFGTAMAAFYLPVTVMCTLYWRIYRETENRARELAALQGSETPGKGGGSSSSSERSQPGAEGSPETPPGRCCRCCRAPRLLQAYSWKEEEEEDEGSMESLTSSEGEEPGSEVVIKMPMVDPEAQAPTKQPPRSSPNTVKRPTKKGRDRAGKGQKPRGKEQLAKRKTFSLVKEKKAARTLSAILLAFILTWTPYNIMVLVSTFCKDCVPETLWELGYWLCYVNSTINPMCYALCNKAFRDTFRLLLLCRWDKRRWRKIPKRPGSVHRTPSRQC
M1 ag: agonists of human M1 muscarinic receptor; P11229; activation, % at 3 µM; CHO-K1 hM1, Fluo-8 calcium fluorescence, agonist mode; 0% DMSO, 100% acetylcholine EC100; AID 588814; hit rate 0.33% among 360,000;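 active = activation above the run's mean compound activation plus 3 SD, cut at about 16% in these data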;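 also: peak over basal fluorescence ratio within a 140 s kinetic read after compound addition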
M1 antag: human CHRM1 antagonism. P11229. CHO-K1 hM1, Fluo-8 calcium fluorescence, ACh EC80 antagonist. inhibition, % at 3 µM. hit rate 1.3% among 360,000;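 active = percent inhibition above its own plate's cutoff, namely the mean of that plate's compound wells plus 3 SD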;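 also: peak over basal fluorescence ratio during 140 s after agonist addition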
CHO-K1 Ca antag: nonselective inhibitor or artifact in parental CHO-K1 cells; hit rate 0.6% among 360,000; ATP-induced calcium, Fluo-8 fluorescence; inhibition, % at 3 µM;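 active = inhibition above a per-plate cutoff, the plate's mean sample inhibition plus 3 SD, cut at about 24% in these data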
Large screens that a line does not name were inactive. Rows were chosen to be rich in hits. Some 2.4% of all compounds tested hit in one or more screens of this group.

CCN(CC)c1ccc(/C=C/C(=O)C2C(=O)C=C(C)OC2=O)cc1 (stereo not drawn)	CHO-K1 Ca ag 50.3, M1 ag 133.8, M1 antag 56.2, CHO-K1 Ca antag 44.1
CSCc1ccc(C(=O)NC2CC(C)(C)Cc3c2cnn3-c2ccc(F)cc2)o1 (stereo not drawn)	none
CCOC(=O)[C@]12CCC=C1N(Cc1ccc(Cl)cc1Cl)C(=O)[C@H](CC(=O)NCCc1ccccc1OC)C2	none (no result: M1 PAM, M1 ag, M1 antag)
OCCN1CCN(CC/C=C2/c3ccccc3Sc3ccc(Cl)cc32)CC1	none
CCOC(=O)[C@@H]1[C@H]2COc3cc(OC)ccc3[C@@H]2N2C(=O)N(c3ccc(C(F)(F)F)cc3)C(=O)[C@@]12C	none
CCc1nn(C(C)C(=O)NCCN2CCCCCC2)c(=O)c2cc3occc3n12 (stereo not drawn)	M1 antag 37.9
COc1cc2nc(C3CCC3)nc(N3CCN(c4ccccc4OC)CC3)c2cc1OC	M1 antag 66
C#CCNC(=O)C1=C[C@@H](c2coc3ccccc3c2=O)C[C@@H](OCc2ccc(CO)cc2)O1	none
O=C(Cc1ccccc1F)Nc1ccc(S(=O)(=O)Nc2ncccn2)cc1	none
CC[N+](C)(CC)CCOC(=O)C1c2ccccc2Oc2ccccc21	M1 antag 97
Clc1ccc(C2[C@H]3CN(CC4CCCCC4)[C@H](c4ccccc4)C34CC2(c2ccccc2)C4)cn1 (stereo partly drawn)	none
COc1cc(/C=C2/S/C(=N/S(=O)(=O)c3ccccc3)NC2=O)c([N+](=O)[O-])cc1OC	none
COc1ccc(C(C)(NC(C)=O)c2nc(/C=C/c3ccccc3)cs2)cc1 (stereo not drawn)	CHO-K1 Ca antag 32
CNC(=O)C(C)Sc1ccc(S(=O)(=O)N2CCOCC2)cn1 (stereo not drawn)	none
CCc1cc2c(N=Nc3c(O)[nH]c4ccccc34)ncnc2s1	none
COCc1cc(C)nc(Oc2ccccc2)c1C#N	none
CC(C)C(=O)N1CCCC1(C)C(=O)Nc1ccc2c(c1)OCO2 (stereo not drawn)	none
CC(=O)Nc1cc2c(cc1Cl)-c1ccccc1C2	CHO-K1 Ca antag 26
Cc1ccc(OCC(=O)NNC(=O)C2CSC3(C)CCC(=O)N23)cc1 (stereo not drawn)	none
CCn1cc(C(=O)N2CCCC(C(=O)c3cccc(C(F)(F)F)c3)C2)cn1 (stereo not drawn)	none
CN1C(=O)c2cccc3c(Cl)ccc(c23)C1=O	none
COc1ccc(NS(=O)(=O)c2cc(NC(=O)c3nc4nc(C)cc(C)n4n3)ccc2C)cc1	none
CNC(=O)C(=O)NCC1OCCN1S(=O)(=O)c1ccc(C)cc1 (stereo not drawn)	none
O=C(NCCS(=O)(=O)N1CCN(c2ccccc2F)CC1)c1cc(=O)c2ccccc2o1	none
COc1ccc(CN(C)C(=O)c2cccc(S(=O)(=O)N3CCCc4ccccc43)c2)c(OC)c1OC	none
Cc1ccc(NC(=O)CNC(=O)CC23CC4CC(CC(C4)C2)C3)c(O)c1	none
Cc1cc(=O)[nH]c(NN=C2CCC(C(C)(C)C)CC2)n1 (stereo not drawn)	CHO-K1 Ca ag 19
CC1CCCN(C(=O)COC(=O)c2cc(-c3cccs3)nn2-c2ccccc2)C1 (stereo not drawn)	M1 antag 46.1
O=C(CSc1nc(=O)n(CCN2CCOCC2)c2c1CCCC2)Nc1cccc([N+](=O)[O-])c1	none
Cc1cc(C)c(NC(=O)CN(C)CC(=O)Nc2cccc(S(=O)(=O)N(C)c3ccccc3)c2)c(C)c1	M1 antag 36
COc1ccccc1NC(=S)N1CCCCCC1	none
CCCn1cc(CN2CCCC(C(=O)c3cccc(OC(C)C)c3)C2)c(C)n1 (stereo not drawn)	M1 antag 39
O=[N+]([O-])c1cccnc1N1CCC(c2cc(-c3cccc(C(F)(F)F)c3)n[nH]2)CC1	M1 antag 22
COc1ccc(NC(=O)COc2ccccc2Cc2ccccc2)cc1S(N)(=O)=O	CHO-K1 Ca ag 18, M1 antag 37, CHO-K1 Ca antag 48
Oc1ccc(C23CCCC2C2(CCCC2)c2ccc(O)cc2O3)c(O)c1 (stereo not drawn)	CHO-K1 Ca ag 23.6, M1 ag 39.5, M1 antag 38.4
CCCC/C=C1/CCC(CN(C)C)C1=O (stereo not drawn)	none
COC(=O)c1ccc(N2C(c3cc(OC)cc(OC)c3)=Cc3ccc(-c4ccc(C(N)=O)cc4)cc3C2CC(=O)C2CC2)cc1 (stereo not drawn)	none (no result: M1 PAM, M1 ag, M1 antag)
Cc1ccc(NC(=S)NCc2ccc(Cl)cc2)c(OC(F)F)c1	M1 antag 34.1
O=C(COC(=O)/C=C/c1cccc(F)c1)Nc1ncccn1	M1 PAM 24.5
O=C(Nc1ccc(Cl)c(Cl)c1)c1ccc(Cl)c(Cl)c1	M1 antag 37
O=C(NCCCN1CCN(Cc2ccccc2)CC1)C1CCN(c2nnc(-n3cccc3)s2)CC1	M1 antag 43.7
CC(C)(C)N(Cc1ccccc1)C(=O)COC(=O)CN1C(=O)NC2(CCCC2)C1=O	none
Cc1ccc(C(C)C)c2c1C(c1ccc3c(c1)OCO3)CC(=O)O2 (stereo not drawn)	M1 ag 21
COc1ccc(N2CCN(C(=O)c3ccc(COc4ccc([N+](=O)[O-])cc4)o3)CC2)cc1	M1 antag 29.6
CC1CCCN(CCSc2ccc(Cl)cc2)C1 (stereo not drawn)	M1 antag 37
CCOC(=O)c1ccc(NC(=O)CCc2nc(-c3ccccc3)no2)cc1	M1 antag 31.1
CCC(=O)N1Cc2cc(C(=O)Nc3nccs3)nc(-c3cccc(-c4ccccc4OC)c3)c2[C@@H]1CCO	none (no result: M1 PAM, M1 ag, M1 antag)
Cc1ccc(S(=O)(=O)n2ccc3c2CCCC3=O)cc1	M1 antag 54
CN1CCCCC1CCN1c2ccccc2Sc2ccc(S(C)=O)cc21 (stereo not drawn)	M1 antag 99
Cc1ccc(C(C(=O)NCc2ccc(F)cc2)N(Cc2ccco2)C(=O)c2snc(C(N)=O)c2N)o1 (stereo not drawn)	M1 antag 34.8
Cc1ccc(S(=O)(=O)N2CCOCC2)cc1NC(=O)COC(=O)CNC(=O)c1ccc(C(C)(C)C)cc1	none
CC(C)(C)c1cc(C(=O)NNC(=O)Nc2cccc(Cl)c2)n(Cc2ccccc2)n1	CHO-K1 Ca antag 29.3
C=CS(=O)(=O)c1ccc(Oc2ccc(S(=O)(=O)C=C)cc2)cc1	CHO-K1 Ca ag 15.2
O=C(c1cc(C2CC2)nn1-c1ccccc1)N1CCN(S(=O)(=O)c2cccc(F)c2)CC1	M1 antag 29.8
CC1CCCCN1C(=O)COC(=O)c1cc(-c2cccs2)nn1-c1ccccc1 (stereo not drawn)	M1 antag 45
CCOC(=O)C1CCCN(C(=O)c2sc3nc(-c4ccc(OC)cc4)cn3c2C)C1 (stereo not drawn)	M1 ag 28
CCN(CC(=O)Nc1ccc(NC(C)=O)cc1)C(=O)c1cc(-c2ccccc2Cl)nc2ccccc12	M1 antag 41
OC(CCN1CCCCC1)c1ccc(-c2ccccc2)cc1 (stereo not drawn)	none
COc1ccc(-n2nc(C(=O)NCC(=O)N3CCOCC3)c3ccccc3c2=O)cc1OC	none
C=CCOc1ccc(/C=N/n2nnnc2N)cc1OC	none
CC(c1ccccc1)n1c(N2CCNCC2)nc2c1c(=O)[nH]c(=O)n2C (stereo not drawn)	M1 antag 69
COCCNC(=O)C1(C)CCN(Cc2csc(-c3ccc(Cl)cc3)n2)C1 (stereo not drawn)	none
O=C(Nc1ccc2c(c1)OCCO2)c1c(Cl)cccc1Cl	M1 antag 32
